Inconclusive results are not listed. Active and inactive are the calls of the source. How the source made its calls, unless noted: active means hit-call score of the fitted dose curve at least 0.9, where 1 is the maximum; inactive means score below 0.9.
Columns and labels:
[1] = target: Paired box protein Pax-6 (Homo sapiens) (UniProt P26367); test: ATG_Pax6_CIS: Attagene CIS-FACTORIAL HepG2 Assay for human Paired Box 6 (PAX6) (AID 2282956); details: HepG2 CIS-FACTORIAL PAX6 reporter transcription, RNA readout; actives raise or lower the signal
How it was run: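 Values derive from bidirectional curve fitting of reporter mRNA signal relative to DMSO. HepG2 cells bearing transfected cis-regulated MRTUs were exposed for 24 h; transcripts were read by RT-PCR and capillary electrophoresis.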

[2] = ATG_PPRE_CIS: Attagene CIS-FACTORIAL HepG2 Assay for human Peroxisome Proliferator-activated Response Element (PPRE) (AID 2282958); details: HepG2 PPRE cis-element reporter, Attagene transcription factor profiling; actives raise or lower the signal
How it was run: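 Read-out: fluorescent reporter mRNA fragments resolved by capillary electrophoresis after RT-PCR. HepG2 cells carried transiently transfected PPRE-driven cis reporter constructs and were dosed for 24 h; gain or loss of signal fitted relative to DMSO.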

[3] = ATG_RORE_CIS: Attagene CIS-FACTORIAL HepG2 Assay for human RAR-related Orphan Receptor Element (RORE) (AID 2282959); details: HepG2 Attagene cis-factorial RORE reporter, mRNA; actives raise or lower the signal
How it was run: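 Readout: fluorescent reporter mRNA by RT-PCR plus capillary electrophoresis, 24 h after dosing transfected HepG2 cells. Endogenous transcription factor activity on a cis promoter element is measured. Gain or loss of signal fitted against DMSO.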

[4] = ATG_Sox_CIS: Attagene CIS-FACTORIAL HepG2 Assay for human SRY-box transcription factor (SOX) (AID 2282960); details: HepG2 Attagene cis-factorial SOX reporter, mRNA; actives raise or lower the signal
How it was run: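 Read-out: fluorescent RT-PCR products of SOX1-linked reporter transcripts resolved by capillary electrophoresis, fitted bidirectionally against DMSO. Transiently transfected HepG2 cells, 24 h after chemical exposure, endogenous transcription factor activity.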

[5] = target: Transcription factor Sp1 (Homo sapiens) (UniProt P08047); test: ATG_Sp1_CIS: Attagene CIS-FACTORIAL HepG2 Assay for human Specificity Protein 1 (Sp1) (AID 2282961); details: HepG2 Sp1 cis-reporter transcription, actives raise or lower the signal
How it was run: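 Read-out: fluorescence of 6-FAM-labeled, HpaI-digested RT-PCR products separated by capillary electrophoresis. HepG2 cells carried transfected cis-element reporter units and were exposed to chemicals for 24 h; gain or loss of signal fitted relative to DMSO.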

[6] = ATG_SREBP_CIS: Attagene CIS-FACTORIAL HepG2 Assay for human Sterol Regulatory Element Binding (SREBP) (AID 2282962); details: HepG2 Attagene cis-factorial SREBP reporter, mRNA; actives raise or lower the signal
How it was run: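 Values derive from bidirectional curve fitting with DMSO as baseline. The underlying measurement is reporter mRNA from cis-element-regulated units in transiently transfected HepG2, quantified by RT-PCR and capillary electrophoresis after 24 h exposure.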

[7] = target: Signal transducer and activator of transcription 3 (Homo sapiens) (UniProt P40763); test: ATG_STAT3_CIS: Attagene CIS-FACTORIAL HepG2 Assay for human Signal Transducer and Activator of Transcription 3 (STAT3) (AID 2282963); details: HepG2, Attagene cis-factorial STAT3 reporter transcription; actives raise or lower the signal
How it was run: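 Cis-factorial format: endogenous transcription factors in HepG2 drive transfected reporter units. After 24 h treatment, reporter RNA was reverse-transcribed, amplified, FAM-labelled and HpaI-digested before CE analysis; activity scored in both directions against DMSO.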

[8] = ATG_TA_CIS: Attagene CIS-FACTORIAL HepG2 Assay for human TA Basal Promoter (AID 2282964); details: HepG2 Attagene CIS-factorial TA basal promoter reporter; actives raise or lower the signal
How it was run: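 Transfected HepG2, 24 h compound exposure; RNA → RT-PCR → FAM primer extension → HpaI cut → CE fluorescence. Gain/loss-of-signal fitted against DMSO negative control. Background-control readout.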

[9] = ATG_TCF_b_cat_CIS: Attagene CIS-FACTORIAL HepG2 Assay for human T-Cell-Factor with beta-catenin (TCF/b-cat) (AID 2282965); details: HepG2 TCF/beta-catenin cis-reporter transcription, actives raise or lower the signal
How it was run: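 Endogenous TCF/LEF activity read as reporter transcript level via RT-PCR and capillary electrophoresis fluorescence in transfected HepG2, 24 h exposure; gain or loss of signal fitted against DMSO controls.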

[10] = ATG_TAL_CIS: Attagene CIS-FACTORIAL HepG2 Assay for human TAL Basal Promoter (AID 2282966); details: HepG2 Attagene cis-factorial TAL promoter reporter; actives raise or lower the signal;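 further: background control endpoint measuring basal TAL promoter reporter mRNA not a specific factor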
How it was run: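 Human hepatoma HepG2 cells, transfected with promoter-regulated reporter units, were treated 24 h. Reporter transcript levels, measured through RT-PCR and capillary electrophoresis, were fitted for gain or loss relative to DMSO.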

[11] = ATG_TGFb_CIS: Attagene CIS-FACTORIAL HepG2 Assay for human Transforming Growth Factor (TGF) (AID 2282967); details: HepG2 Attagene CIS TGFb reporter, mRNA transcription; actives raise or lower the signal
How it was run: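 Readout: fluorescently labeled reporter cDNA fragments resolved by capillary electrophoresis after RT-PCR. Transfected HepG2 cells dosed for 24 h; endogenous TF activity at TGFB1-linked cis element; gain or loss fitted relative to DMSO.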

[12] = ATG_VDRE_CIS: Attagene CIS-FACTORIAL HepG2 Assay for human Vitamin D Receptor Element (VDRE) (AID 2282968); details: HepG2 VDRE cis-reporter transcription, actives raise or lower the signal
How it was run: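 Measures endogenous factor activity through cis-element-driven reporter transcripts in transiently transfected HepG2. Cells are treated 24 h; reporter mRNA is quantified by RT-PCR and capillary electrophoresis; fitting is bidirectional.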

[13] = target: Nuclear receptor subfamily 1 group I member 3 (Homo sapiens) (UniProt Q14994); test: ATG_CAR_TRANS: Attagene TRANS-FACTORIAL HepG2 Assay for human Constitutive Androstane Receptor (CAR) (AID 2282969; active means hit-call score of the fitted dose curve at least 0.9, where 1 is the maximum;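 further: activators raise reporter mRNA above DMSO so AC50 marks induction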); details: HepG2 Attagene TRANS-FACTORIAL CAR reporter
How it was run: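 Signal is reporter mRNA induction relative to DMSO, measured 24 h after dosing by RT-PCR with fluorescent primer extension and capillary electrophoresis. Human HepG2 liver cells carried transiently transfected chimeric NR-Gal4/GAL4-UAS reporter constructs.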

[14] = target: X-box-binding protein 1 (Homo sapiens) (UniProt P17861); test: ATG_Xbp1_CIS: Attagene CIS-FACTORIAL HepG2 Assay for human X-box Binding Protein 1 (XBP1) (AID 2282972); details: HepG2 XBP1 cis-element reporter, Attagene multiplex; actives raise or lower the signal
How it was run: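 Human hepatoma HepG2, cis-element reporter system, 24 h treatment; mRNA quantified by RT-PCR/CE fluorescence; fit relative to DMSO.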

[15] = target: Estrogen receptor (Homo sapiens) (UniProt P03372); test: ATG_ERa_TRANS: Attagene TRANS-FACTORIAL HepG2 Assay for human Estrogen Receptor alpha (ERa) (AID 2282970; active means hit-call score of the fitted dose curve at least 0.9, where 1 is the maximum); details: HepG2 Attagene TRANS ERa GAL4 reporter, mRNA
How it was run: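 Signal derives from fluorescence of labelled reporter PCR fragments separated by capillary electrophoresis. HepG2 cells transiently carrying multiple GAL4-UAS reporter units were treated 24 hours, and induction above DMSO baseline was fitted as activity.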

[16] = ATG_M_19_TRANS: Attagene TRANS-FACTORIAL HepG2 Assay for M19 Transcription Factor (Internal Marker) (AID 2282974; active means hit-call score of the fitted dose curve at least 0.9, where 1 is the maximum); details: HepG2 Attagene TRANS-FACTORIAL M19 internal marker reporter
How it was run: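 24 h chemical exposure of transiently transfected HepG2 (MRTU library). RNA → oligo(dT) RT → PCR → 6-FAM labelling → HpaI cut → CE fluorescence. Positive-direction fit vs DMSO baseline; background internal-marker readout.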

[17] = ATG_GAL4_TRANS: Attagene TRANS-FACTORIAL HepG2 Assay for GAL4 (Internal Marker) (AID 2282976; active means hit-call score of the fitted dose curve at least 0.9, where 1 is the maximum); details: HepG2 Attagene TRANS GAL4 internal marker reporter
How it was run: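 Liver HepG2 line bearing multiplexed GAL4-UAS reporter constructs; 24 h chemical treatment. Transcripts were quantified as fluorescent fragments on capillary electrophoresis after RT-PCR and HpaI cut, with activity fitted upward from DMSO.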

[18] = target: Estrogen-related receptor gamma (Homo sapiens) (UniProt P62508); test: ATG_ERRg_TRANS: Attagene TRANS-FACTORIAL HepG2 Assay for human Estrogen-Related Receptor gamma (ERRg) (AID 2282977; active means hit-call score of the fitted dose curve at least 0.9, where 1 is the maximum;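 further: hits increase reporter signal over DMSO so potencies reflect activators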); details: HepG2 Attagene TRANS reporter, ERRg transactivation
How it was run: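 Readout: fluorescent reporter-mRNA fragments resolved by capillary electrophoresis after RT-PCR and HpaI cut. Cells: transiently transfected HepG2 carrying GAL4-UAS reporters driven by exogenous NR-Gal4 chimeras, dosed 24 h. Activity fitted upward relative to DMSO baseline.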

[19] = target: Steroid hormone receptor ERR1 (Homo sapiens) (UniProt P11474); test: ATG_ERRa_TRANS: Attagene TRANS-FACTORIAL HepG2 Assay for human Estrogen-Related Receptor alpha (ERRa) (AID 2282971; active means hit-call score of the fitted dose curve at least 0.9, where 1 is the maximum); details: HepG2 Attagene TRANS reporter, ERRa transactivation
How it was run: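 Signal gain relative to DMSO for an ERRa-Gal4 chimeric receptor, read as reporter mRNA by RT-PCR/capillary electrophoresis. Human HepG2 liver cells, transient multiplex reporter transfection, 24 h chemical exposure.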

Measured: AC50

Chain of X-box-binding protein 1 (Homo sapiens) (P17861 whole entry, looked up): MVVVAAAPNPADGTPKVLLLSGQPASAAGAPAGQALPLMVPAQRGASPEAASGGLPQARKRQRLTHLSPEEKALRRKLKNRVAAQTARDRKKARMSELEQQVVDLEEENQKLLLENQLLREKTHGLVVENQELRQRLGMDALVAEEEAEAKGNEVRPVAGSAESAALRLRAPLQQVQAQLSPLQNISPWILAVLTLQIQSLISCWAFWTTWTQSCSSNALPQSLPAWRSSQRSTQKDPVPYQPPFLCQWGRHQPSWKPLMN
Chain of Estrogen receptor (Homo sapiens) (P03372 whole entry, looked up, the tested form may be a part): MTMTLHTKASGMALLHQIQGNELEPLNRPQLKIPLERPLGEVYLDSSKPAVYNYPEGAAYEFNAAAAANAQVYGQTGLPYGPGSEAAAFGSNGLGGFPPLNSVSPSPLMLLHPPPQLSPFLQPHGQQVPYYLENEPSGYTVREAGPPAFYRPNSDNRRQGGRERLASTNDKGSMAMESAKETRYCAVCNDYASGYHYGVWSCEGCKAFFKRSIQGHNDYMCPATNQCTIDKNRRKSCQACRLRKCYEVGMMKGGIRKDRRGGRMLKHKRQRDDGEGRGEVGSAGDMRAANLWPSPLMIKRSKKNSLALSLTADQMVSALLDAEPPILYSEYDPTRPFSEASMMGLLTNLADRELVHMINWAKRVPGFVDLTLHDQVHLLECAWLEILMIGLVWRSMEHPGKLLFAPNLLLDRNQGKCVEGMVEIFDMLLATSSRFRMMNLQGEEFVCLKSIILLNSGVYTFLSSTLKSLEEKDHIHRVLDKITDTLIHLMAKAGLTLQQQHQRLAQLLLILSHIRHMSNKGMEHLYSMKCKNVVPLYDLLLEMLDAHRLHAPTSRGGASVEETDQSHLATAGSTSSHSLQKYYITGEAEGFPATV
Chain of Paired box protein Pax-6 (Homo sapiens) (P26367 whole entry, looked up): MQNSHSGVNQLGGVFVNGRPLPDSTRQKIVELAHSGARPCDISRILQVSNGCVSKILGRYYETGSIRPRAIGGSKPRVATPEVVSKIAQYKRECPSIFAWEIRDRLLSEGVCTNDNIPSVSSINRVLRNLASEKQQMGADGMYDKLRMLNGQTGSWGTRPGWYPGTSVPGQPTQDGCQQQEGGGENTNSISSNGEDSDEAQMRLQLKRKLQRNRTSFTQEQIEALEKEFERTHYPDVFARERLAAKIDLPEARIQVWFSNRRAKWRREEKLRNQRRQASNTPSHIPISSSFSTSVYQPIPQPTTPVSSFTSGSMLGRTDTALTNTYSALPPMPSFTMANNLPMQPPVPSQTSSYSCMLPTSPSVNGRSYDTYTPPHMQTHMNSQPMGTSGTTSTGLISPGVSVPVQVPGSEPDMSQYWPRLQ
Chain of Signal transducer and activator of transcription 3 (Homo sapiens) (P40763 whole entry, looked up): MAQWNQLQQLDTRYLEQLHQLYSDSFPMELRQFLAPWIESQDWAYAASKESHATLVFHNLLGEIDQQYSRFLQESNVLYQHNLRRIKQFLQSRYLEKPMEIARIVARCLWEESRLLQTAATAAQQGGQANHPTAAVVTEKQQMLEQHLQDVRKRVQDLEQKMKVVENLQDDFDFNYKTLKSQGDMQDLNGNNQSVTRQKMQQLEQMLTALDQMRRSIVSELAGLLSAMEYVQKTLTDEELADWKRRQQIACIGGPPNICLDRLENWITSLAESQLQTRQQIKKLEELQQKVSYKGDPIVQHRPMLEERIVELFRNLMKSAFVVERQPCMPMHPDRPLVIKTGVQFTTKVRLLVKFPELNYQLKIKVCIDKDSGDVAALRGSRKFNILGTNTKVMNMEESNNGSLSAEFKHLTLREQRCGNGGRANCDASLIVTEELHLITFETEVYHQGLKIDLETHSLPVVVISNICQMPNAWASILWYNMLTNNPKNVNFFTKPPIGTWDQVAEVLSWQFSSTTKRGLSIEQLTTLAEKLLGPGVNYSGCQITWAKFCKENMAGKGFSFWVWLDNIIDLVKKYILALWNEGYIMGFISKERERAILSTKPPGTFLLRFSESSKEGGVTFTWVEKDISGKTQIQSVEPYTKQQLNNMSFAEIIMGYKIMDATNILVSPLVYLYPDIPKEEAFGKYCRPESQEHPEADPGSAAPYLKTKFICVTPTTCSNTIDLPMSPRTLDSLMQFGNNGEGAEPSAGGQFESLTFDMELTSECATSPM
Chain of Transcription factor Sp1 (Homo sapiens) (P08047 whole entry, looked up): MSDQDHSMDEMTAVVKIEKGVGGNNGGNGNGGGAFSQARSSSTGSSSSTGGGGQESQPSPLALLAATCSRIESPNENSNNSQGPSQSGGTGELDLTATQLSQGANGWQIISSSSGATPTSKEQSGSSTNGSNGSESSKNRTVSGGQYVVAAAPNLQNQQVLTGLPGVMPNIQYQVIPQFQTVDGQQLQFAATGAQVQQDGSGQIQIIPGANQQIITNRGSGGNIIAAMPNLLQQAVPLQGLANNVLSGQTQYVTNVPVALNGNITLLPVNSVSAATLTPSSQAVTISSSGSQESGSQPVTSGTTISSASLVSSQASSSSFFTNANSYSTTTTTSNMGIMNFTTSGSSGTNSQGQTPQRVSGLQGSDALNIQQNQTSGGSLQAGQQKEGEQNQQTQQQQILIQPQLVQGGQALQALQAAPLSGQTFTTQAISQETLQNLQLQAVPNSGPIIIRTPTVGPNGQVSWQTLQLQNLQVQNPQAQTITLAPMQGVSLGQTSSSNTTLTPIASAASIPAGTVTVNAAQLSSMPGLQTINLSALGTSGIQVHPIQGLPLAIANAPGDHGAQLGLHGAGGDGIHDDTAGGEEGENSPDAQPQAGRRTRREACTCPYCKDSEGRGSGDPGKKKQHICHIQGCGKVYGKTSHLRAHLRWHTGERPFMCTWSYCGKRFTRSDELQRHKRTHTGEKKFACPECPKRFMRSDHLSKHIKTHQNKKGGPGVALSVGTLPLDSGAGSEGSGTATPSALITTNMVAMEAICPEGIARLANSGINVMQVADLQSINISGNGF
Chain of Nuclear receptor subfamily 1 group I member 3 (Homo sapiens) (Q14994 whole entry, looked up, the tested form may be a part): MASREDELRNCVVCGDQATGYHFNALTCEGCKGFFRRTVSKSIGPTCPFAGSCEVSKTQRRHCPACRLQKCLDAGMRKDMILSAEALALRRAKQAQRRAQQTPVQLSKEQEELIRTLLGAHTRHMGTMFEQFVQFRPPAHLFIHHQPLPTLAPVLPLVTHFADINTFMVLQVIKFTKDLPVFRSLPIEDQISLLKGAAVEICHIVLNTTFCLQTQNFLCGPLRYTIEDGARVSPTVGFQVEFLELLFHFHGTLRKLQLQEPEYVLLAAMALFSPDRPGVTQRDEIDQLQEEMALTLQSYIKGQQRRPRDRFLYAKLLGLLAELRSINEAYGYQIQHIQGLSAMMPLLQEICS
Chain of Estrogen-related receptor gamma (Homo sapiens) (P62508 whole entry, looked up, the tested form may be a part): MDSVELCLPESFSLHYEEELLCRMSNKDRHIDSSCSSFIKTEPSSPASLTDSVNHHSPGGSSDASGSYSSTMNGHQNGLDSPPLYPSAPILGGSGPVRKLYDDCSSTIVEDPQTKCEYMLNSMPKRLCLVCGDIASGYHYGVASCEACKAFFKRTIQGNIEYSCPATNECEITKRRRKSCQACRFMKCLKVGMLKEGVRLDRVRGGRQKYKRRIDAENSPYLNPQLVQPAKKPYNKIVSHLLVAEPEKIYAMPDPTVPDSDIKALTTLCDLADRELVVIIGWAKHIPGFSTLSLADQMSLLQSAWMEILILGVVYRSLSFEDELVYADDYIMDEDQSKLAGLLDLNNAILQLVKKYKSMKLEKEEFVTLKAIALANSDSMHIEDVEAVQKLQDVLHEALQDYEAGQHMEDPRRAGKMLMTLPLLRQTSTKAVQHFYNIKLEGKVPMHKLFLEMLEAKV
Chain of Steroid hormone receptor ERR1 (Homo sapiens) (P11474 whole entry, looked up, the tested form may be a part): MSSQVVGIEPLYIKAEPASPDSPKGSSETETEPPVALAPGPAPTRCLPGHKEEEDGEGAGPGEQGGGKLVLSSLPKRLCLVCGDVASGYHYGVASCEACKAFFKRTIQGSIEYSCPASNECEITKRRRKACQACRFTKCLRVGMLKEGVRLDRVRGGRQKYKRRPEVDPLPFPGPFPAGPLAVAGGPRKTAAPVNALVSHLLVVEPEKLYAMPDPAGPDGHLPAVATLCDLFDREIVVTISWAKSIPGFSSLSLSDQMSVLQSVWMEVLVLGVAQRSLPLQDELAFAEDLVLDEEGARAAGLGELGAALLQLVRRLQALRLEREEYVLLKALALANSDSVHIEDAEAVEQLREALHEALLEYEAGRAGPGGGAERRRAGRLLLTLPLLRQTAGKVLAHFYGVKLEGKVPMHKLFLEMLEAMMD

Cc1ccc(C(C)(C)C)cc1
not listed: [15] | [16] | [17] | [18] | [19]
inactive: all other assays above

CC(C)(c1cc(Br)c(OCCO)c(Br)c1)c1cc(Br)c(OCCO)c(Br)c1
inactive: [4] | [5] | [11] | [15] | [16]
active: [1] 17.4 µM | [6] 18 µM | [8] 15.3 µM | [9] 7.14 µM | [10] 27 µM | [12] 1.22 µM | [14] 30.1 µM

COC(=O)/C=C\C(=O)O
not listed: [12] | [13] | [15] | [16] | [17] | [18] | [19]
inactive: all other assays above

CC(=O)OCC(=O)[C@@]12N=C(C)O[C@@H]1C[C@H]1[C@@H]3CCC4=CC(=O)C=C[C@]4(C)[C@H]3[C@@H](O)C[C@@]12C
active: [12] 25 µM
not listed: [13] | [18] | [19]
inactive: all other assays above

Nc1ccc(Cl)cc1Cl
not listed: [12] | [13] | [15] | [16] | [17] | [19]
inactive: all other assays above

O=C1C(N(CO)C(=O)NCO)N(CO)C(=O)N1CO (stereo unspecified)
not listed: [2] | [18] | [19]
inactive: all other assays above

Cc1cccc(C(=O)O)c1
not listed: [11] | [13] | [16] | [18] | [19]
inactive: all other assays above

COc1ccc(-c2coc3cc(O)ccc3c2=O)cc1
active: [15] 1.21 µM
not listed: [3] | [13] | [16] | [17] | [18] | [19]
inactive: all other assays above

CCCOC(=O)CCCCC(=O)OCCC
not listed: [2] | [13] | [15]
inactive: all other assays above

— PubChem BioAssay (EPA / NIEHS)
